Inconclusive results are not listed. Entries that show only a call come without a potency. Activity calls are given as the source filed them. How the calls were made is not given here.
Potency means the concentration at half of the fitted maximal effect.

The experiment is described as follows: qHTS assay to identify small molecule antagonists of the estrogen related receptor signaling pathway with the pleiotropic PPARgamma coactivator (PGC) from Tox21 10K library (AID 1224841). Further: actives are mostly falling curves and most rising ones were filed inactive; nearly all actives have a fitted effect of over 50% in size. The following applies: PGC/ERR reporter cell line, ONE-Glo luciferase, 18 h; series mostly up to 92.4 µM. From the text: U.S. Tox21 Program National Center for Advancing Translational Sciences [NCATS] NIH Chemical Genomics Center [NCGC] U.S. Environmental Protection Agency [EPA] National Institutes of Environmental Health Sciences [NIEHS] National Toxicology Program [NTP] U.S. Food and Drug Administration [FDA] Tox21 Assay Overview: Estrogen related receptors (ERRs), the first orphan nuclear receptors discovered, play an important role in the control of cellular energy metabolism. ERRs are required for high-energy production in response to the environmental challenges. The pleiotropic PPARgamma coactivator (PGC) is a major partner of ERR and a key regulator in energy homeostasis. Together they have been implicated in the etiology of metabolic disorders such as Type 2 diabetes and metabolic syndrome. ERR-alpha was also identified as an adverse marker for breast cancer progression; ERR-alpha-positive tumors have a poor prognosis. To screen and to identify environmental compounds that perturb the ERR and PGC/ERR signaling pathways could provide valuable information for potential therapeutic or preventive measures in the treatment of metabolic disease. For identifying PGC/ERR antagonists, PGC/ERR cell line (provided by NTP) has been used to screen Tox21 10K library.
Tox21 Assay Protocol Summary: The PGC/ERR cells were dispensed at 2,000 cells/5 ul/well in 1536-well white plates using a Multidrop dispenser. After the assay plates were incubated at a 37 C/5% CO2 incubator for 6 hours, 23 nL of compounds dissolved in DMSO, positive and negative controls or DMSO only was transferred to the assay plate by a pin tool. The plates were incubated at 37 C for 18 hours. 4 ul/well of One-Glo reagent was added into the assay plates using a Flying Reagent Dispenser. After 30-minute incubation at room temperature, the luminescence intensity in the plates was measured using a ViewLux plate reader.
In general terms: qHTS replaces the single test concentration by a dilution series.
On to `COC(=O)c1ccccc1C(=O)c1ccc(OCCN2CCCCC2)cc1`, for which the Potency entry is “inactive”.

On to `OCCCCC(O)CO` (stereo not given), for which the Potency result was “inactive”.

As for `CC(CC=O)CCCC(C)(C)O` (stereo not given), the Potency result is “inactive”.

For `CC(=O)NCc1c(I)c(NC(C)=O)c(I)c(C(=O)O)c1I`, the Potency result was “inactive”.

`CNC(=O)[C@H]1O[C@@H](n2cnc3c(NCc4cc(Cl)ccc4OCc4cc(C)no4)ncnc32)[C@H](O)[C@@H]1N`: the Potency result was “inactive”.

On to `CCCCCCCCCCCCCC`, for which the Potency entry was “inactive”.

In the case of `CCCCCOC(=O)CCC`, the Potency result is “inactive”.

For the compound `COc1ccc(-c2cc(=O)c3c(O)cc(O[C@@H]4O[C@H](CO[C@@H]5O[C@@H](C)[C@H](O)[C@@H](O)[C@H]5O)[C@@H](O)[C@H](O)[C@H]4O)cc3o2)cc1O`, the Potency entry is “inactive”.

With `CC(=O)CCCCn1c(=O)c2c(ncn2C)n(C)c1=O`, the Potency result is “inactive”.

Turning to `COC(=O)C1CC(=O)C(C(=O)OC)CC1=O` (stereo not given), the activity, negative = inhibition is 1.96% [at 8.39 µM] (inactive).

In the case of `C[Si](C)(C)C`, the Potency entry was “inactive”.

Regarding `CC1COc2ccccc2N1` (stereo not given), the Potency result was “inactive”.

For `CCCOC(OCCC)OCCC`, the Potency entry was “inactive”.

Consider `C=C(C)C(=O)OCCNC(C)(C)C`, for which the Potency result was “inactive”.

Regarding `Cc1cc2cc3c(C)cc(=O)oc3c(C)c2o1`, the Potency result is “inactive”.

Consider `O=C1O[C@@H]2[C@@H](O)[C@H](O)O[C@@H]2[C@H]1O`, for which the Potency result was “inactive”.

For the compound `COc1cc(C(=S)N2CCOCC2)cc(OC)c1OC`, the Potency entry was “inactive”.

On to `COc1ccc(Br)c(C)c1`, for which the Potency result was “inactive”.

As to `CC(C)(C)NC(N)=O`, the Potency entry is “inactive”.

With `O=C(O)c1cc(Cl)cc([N+](=O)[O-])c1Cl`, the Potency entry is “inactive”.

With `OC[C@H](Cc1cccc(O)c1)[C@H](CO)Cc1cccc(O)c1`, the Potency result was “inactive”.

For `Cc1ccc2c(c1)OCC(=O)CO2`, the Potency entry was “inactive”.

Consider `NC(CO)C(=O)NNCc1ccc(O)c(O)c1O` (stereo not given), for which the Potency result was “inactive”.

With `CCc1ccc(C=O)cc1`, the Potency result was “inactive”.

Turning to `CCCC/C=C\CCCCCCCCCC=O`, the Potency entry was “inactive”.

As to `BrCCCCCBr`, the Potency entry was “inactive”.

Consider `O=C(NCCN1CCOCC1)c1ccc(Cl)cc1`, for which the Potency result is “inactive”.

Consider `Cc1ccccc1OCC(O)CO` (stereo not given), for which the Potency entry was “inactive”.

For `Cc1ccc(S(=O)(=O)O)c(C)c1`, the Potency result is “inactive”.

Consider `CCCCOC(=O)c1ccccc1`, for which the Potency entry was “inactive”.

In the case of `CCCCCCOC(=O)CC`, the Potency entry was “inactive”.

On to `Cc1cc(Cl)c(C)cc1Cl`, for which the Potency result is “inactive”.

With `COc1ccc2nc(SCc3ncc(C)c(OC)c3C)[nH]c2c1`, the Potency result is “inactive”.

`CC(C)(C)c1cc(CCC(=O)NN)cc(C(C)(C)C)c1O`: the Potency result was “inactive”.

As for `O=C1c2cccc3c2[C@H](CCC3)CN1[C@@H]1CN2CCC1CC2`, the Potency entry was “inactive”.

As for `O=C1c2ccccc2C(=O)N1CCl`, the Potency result was “inactive”.

For `COc1cc(N)ccc1C`, the Potency was 1.52 µM (active).

Turning to `O=C(c1ccc(O)cc1)c1ccc(O)c(O)c1O`, the Potency entry was “inactive”.

In the case of `CO[C@@H]1[C@@H](OC(N)=O)[C@@H](O)[C@H](Oc2ccc3c(O)c(NC(=O)c4ccc(O)c(CC=C(C)C)c4)c(=O)oc3c2C)OC1(C)C`, the Potency entry is “inactive”.

With `CCCCCCCCCCl`, the Potency entry was “inactive”.

Values taken from PubChem BioAssay (Tox21).
